Assay results as given in the supplement of paper PMC3334620.
In all, about 33,000 sequences were measured (“E-score (-0.5 to 0.5)”: median about -0.016, highest 2% from about 0.32 on). Shown is part of a subset that was picked to be rich in the highest values.

Biological target: T1, Stp1 (UniProt B3LFK1)
T1 sequence: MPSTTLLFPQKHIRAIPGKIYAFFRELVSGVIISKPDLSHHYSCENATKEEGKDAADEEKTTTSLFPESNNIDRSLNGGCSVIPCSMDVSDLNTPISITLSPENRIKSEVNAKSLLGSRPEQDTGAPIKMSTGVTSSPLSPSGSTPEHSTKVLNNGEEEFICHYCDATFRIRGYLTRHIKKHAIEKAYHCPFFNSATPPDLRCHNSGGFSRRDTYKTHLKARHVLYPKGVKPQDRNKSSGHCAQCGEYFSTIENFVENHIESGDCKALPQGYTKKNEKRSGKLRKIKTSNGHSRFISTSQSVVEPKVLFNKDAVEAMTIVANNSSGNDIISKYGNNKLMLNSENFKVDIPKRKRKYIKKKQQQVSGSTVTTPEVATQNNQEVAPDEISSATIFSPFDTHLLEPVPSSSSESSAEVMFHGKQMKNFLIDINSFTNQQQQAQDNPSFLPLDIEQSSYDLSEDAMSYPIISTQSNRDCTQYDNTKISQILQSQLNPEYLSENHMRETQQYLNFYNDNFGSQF
Assay: PBM E-score (8-mer binding enrichment) (E-score (-0.5 to 0.5)); higher = stronger / more preferred TF binding
Conditions: protein concentration: 200 nM; construct: GST-full length
Outline: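 Yeast transcription factors carrying a GST tag, as full-length proteins or DNA-binding domains, were produced by PURExpress in vitro transcription/translation. About 100-200 nM protein was applied to universal all-10-mer Agilent arrays, double-stranded by primer extension on fresh or once-stripped slides. Bound protein was detected with fluorescent anti-GST, and scans were normalised with masliner. The Universal PBM Analysis Suite gave each ungapped eight-base word, pooled with its reverse complement, an E-score, a modified Wilcoxon-Mann-Whitney statistic.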

Sequence | PBM E-score
CTGGCGCA | -0.0136
GATATATA | 0.314
ACCTCCCG | -0.269
CAAGGCAG | 0.0951
CGGCCTTA | 0.293
GATGCGGA | 0.104
AGCCCCTG | -0.353
ACCTTACC | 0.0147
CGGGCCAG | -0.159
ACCGGCGT | 0.0951
TTGAACAA | 0.0506
CGGCGAAC | 0.317
AGGCACAC | 0.0169
ACGCCTCG | 0.381
AACGCGCC | 0.361
GCCGGCAC | 0.273
AAGGCGAA | 0.197
CGCGGCAA | 0.424
AGTATAAA | 0.297
CGGCACGC | 0.437
CGGCTTAC | 0.104
ACAGTCTA | -0.00216
GAGGCCCC | -0.125
CTTATGGA | -0.0787
ATGGTGCC | 0.372

Sequence | PBM E-score
CAAAGGCA | 0.184
GCGCCCAA | 0.119
AATGGCGC | 0.253
CGCGCGTC | 0.16
AACTGAGC | -0.0352
CGAGCCGA | 0.124
AACTCTAA | -0.00844
AAGAAGCC | 0.232
AAAGGCAA | 0.263
CAGGGCAC | 0.355
GAGCCGCC | 0.319
GCGTATGA | 0.09
CGAACGTA | -0.0114
CCACACGA | -0.105
GACAACAA | 0.0779
ACCCTTTC | -0.15
AGCGCAGA | -0.0529
TGCGGCAA | 0.412
CATGGTCA | 0.103
CCTTTTTC | 0.104
ACGGCTCG | 0.444
CCGGCGGC | 0.152
ACGGCTAA | 0.377
CGATGCCC | 0.0311
GCGGCGAC | 0.434

Sequence | PBM E-score
CTGACCAG | -0.136
CGCCCCGC | 0.221
ACCACTTC | -0.242
GAGCGGCC | 0.156
CACGGCTC | 0.469
CCAAACGC | 0.0617
ATGGCATC | 0.186
AACACTTA | 0.0357
ACCTTTCC | -0.194
GACTTGGC | -0.232
CATGTGGC | 0.32
CTGGAGTC | -0.362
AGTATAGG | -0.0433
ATGCCATA | 0.117
AGGATATG | 0.0335
CCCGGCGC | 0.121
GCCGCTCC | 0.398
CCTGCTTA | -0.0853
CCGTTAGC | 0.0331
AAGGCCGT | 0.358
GGAGTGAA | -0.0852
ATGACCAA | -0.0118
AGTGGCAC | 0.209
ATCGCGGC | 0.238
CACGCCTC | 0.205

Sequence | PBM E-score
TTTATAAA | 0.376
GCACGGCC | 0.415
AACGCCCA | 0.122
AAGGCTCG | -0.0294
GAATGCCA | 0.134
AAAACGGT | -0.0136
CTATCTTA | 0.0702
AGCCGTGA | 0.343
CACAGCCC | -0.172
ACACACGG | 0.356
GCCGGCAA | 0.106
GCCGCCAC | 0.0605
CGCCTCTC | 0.0325
GCCGTACC | 0.46
AGGGCATA | 0.128
CAAAGGGG | -0.262
ACAACGAT | 0.00545
GGACGGCC | 0.16
CTGTGCCC | 0.242
CTATGCCC | -0.0982
ACGCGCGC | 0.289
ATACGCCG | 0.381
CAGGCGGC | 0.3
CGCCGCAA | 0.421
CTCGGCTA | 0.0804

Sequence | PBM E-score
ATGCGGTG | -0.103
GTACGGGA | 0.0383
GCACGGGC | 0.19
AAACTGGT | -0.0925
ACCTATGG | -0.0452
CGGTAAGA | 0.0116
CCATGGCA | 0.0885
GAGTACTA | 0.051
AGATGAGG | -0.192
ACTTCTGC | 0.0768
GGCGGCCC | 0.0299
CAAAGCCC | -0.0858
AGGCGATC | 0.128
AGCGCAAA | -0.0739
CGCCTTAA | 0.211
CAGGCACC | -0.107
AGTACGGA | 0.154
AGTGGGTG | -0.0322
ACGTGCCA | 0.148
CCGGCAAG | -0.0231
GGCCGCGA | -0.0392
AAGCGCTG | -0.0462
TCCGTAGA | 0.0858
CGGCAGAA | 0.328
ACAAGGCT | 0.198

Sequence | PBM E-score
ACTGTCCT | -0.097
ACTTTACG | 0.0861
ATTCTCAC | 0.0144
ATGAGCTG | -0.175
CCGAGCCG | 0.334
CAGTCTGA | -0.0528
ACGCGTGC | 0.191
GTTGGGCA | 0.0977
ACAAGATG | -0.052
AGAGTACA | 0.04
AAAGGACC | 0.0732
AGCCGTGC | 0.465
AACCGTAC | -0.0138
AATTGCCA | -0.00723
TCTCGAGA | -0.01
AGCGCCCC | 0.0659
ATGATGCG | 0.148
AGCTTCAC | -0.221
ATAGTGAG | -0.0378
AATGTGCC | 0.323
GGGGCCCC | -0.2
CGCCTCGC | 0.394
CCGTGCCA | 0.35
AAATGCCC | -0.108
ATACGGCA | 0.483

Sequence | PBM E-score
CCGATGCC | 0.264
AAGCGGCA | 0.455
AGGCGGAA | 0.0802
AAAGCGGC | 0.366
CCCCGTTC | -0.235
TCGGCAGA | -0.0589
AGGCGTTA | 0.236
AATCGCTC | -0.292
GCGGCTAC | 0.305
ACGTGCGA | 0.00881
AACGCCTA | 0.0856
CAAACTTG | -0.0331
ACGGCAAG | 0.369
AAGCCGCC | 0.177
GTCGCCGA | 0.0933
AGGCACTC | 0.139
CACGAGGA | 0.102
AGCGGCGG | 0.337
AAGGGCGG | -0.0196
GTAGAGTA | 0.0935
TGCCGCAA | 0.333
GTTCAAAA | 0.185
CCCTGCCG | 0.161
CATTAAAA | 0.245
